Laboratory results published in PMC4552634, “A New Set of Chemical Starting Points with Plasmodium falciparum Transmission-Blocking Potential for Antimalarial Drug Discovery” (PLoS ONE, 2015).
Among all 13,000 compounds or so, about 3,200 (25%) showed an effect of 50% or more. The list shows a part of the results.

These compounds were tested on P. falciparum stage V gametocytes. Settings: 48 h, 5 µM; inhibitor.
Parameters: BacTiter-Glo ATP luminescence viability of purified stage V gametocytes in 384-well plates, per cent inhibition versus DMSO

| Structure (SMILES) | % Inhibition [%] |
| --- | --- |
| Fc1cccc(C=NNc2ccnc3cc(Cl)ccc23)c1 [TCMDC-123966] | -20.4 |
| O=C(Nc1ccc(Oc2ccccc2)cc1)N(CCN1CCCC1)Cc1ccc(-c2ccc(CN3CCNCC3)cc2)cc1 [TCMDC-139652] | 103.6 |
| Cc1cccn2c(=O)c3cc(C(=O)NCc4cccnc4)c(=N)n(CCc4ccccc4)c3nc12 [TCMDC-125663] | 86.68 |
| NC1CCN(c2nc(NCCCc3ccc(O)cc3)nc(NCc3ccccc3-c3ccc(C(F)(F)F)cc3)n2)CC1 [TCMDC-133395] | 21.49 |
| NOCCCOc1ccccc1 [TCMDC-123474] | -11.28 |
| C=CCNC(=O)CCCN=C(N)N [TCMDC-131668] | 6.787 |
| Nc1c2nc(-c3c(F)cccc3Cl)[nH]c(=O)c2nc(=O)n1-c1ccccc1 [TCMDC-124052] | 4.598 |
| COc1cccc(Cc2cnc3nc(N)nc(N)c3c2C)c1 [TCMDC-138060] | -3.76 |
| C[C@@H](CC1CCCCC1)OC(=O)N[C@H]1CCN(C#N)C1 [TCMDC-138496] | 45.07 |
| Cc1cc(N[C@@H](Cc2ccccc2)C(=O)NCc2cccs2)nc(NCCc2ccccc2)n1 [TCMDC-134775] | 70.11 |
| CC(C(=O)OCCOCn1cnc2c(=O)[nH]c(N)nc21)N(C)C(=O)OC(C)(C)C (stereo not shown) [TCMDC-137343] | 21.46 |
| CC1(C)N=C(N)N=C(N)N1OCc1cc(Cl)c(Cl)cc1CON1C(N)=NC(N)=NC1(C)C [TCMDC-131611] | -27.6 |
| O=C(Nc1ccc(S(=O)(=O)N2CCCCCC2)cc1)c1cc(-c2ccccc2O)n[nH]1 [TCMDC-125203] | -36.28 |
| O=C(/C=C/c1ccc(Cl)cc1)NCCCCCN1CCCC(C(=O)Nc2ccc(Cl)c(Cl)c2)C1 (stereo not shown) [TCMDC-136125] | -14.11 |
| Cc1ccc(C2(C)CC(C)(C)N(C(=O)COc3ccc4ccccc4c3)c3ccccc32)cc1 (stereo not drawn) [TCMDC-124089] | -65.04 |
| Cc1cc(N(CCO)CCCN2CCCCC2)nc(Nc2ccc(Cl)cc2)n1 [TCMDC-137444] | 33.27 |
| O=C(Cc1cccc(Cl)c1)N1CCc2cc3nccc(N4CCN5CCC[C@H]5C4)c3cc21 [TCMDC-140038] | 0.313 |
| CC(C)Oc1ccc2ccccc2c1CNCCCCCCNCc1c(OC(C)C)ccc2ccccc12 [TCMDC-137965] | 107.1 |
| O=C(Nc1ccc(-c2ccc(-c3nc4cc(C(F)(F)F)ccc4[nH]3)s2)cc1)c1ccoc1 [TCMDC-136842] | -23.12 |

| Structure (SMILES) | % Inhibition [%] |
| --- | --- |
| O=C(NCc1ccc2c(c1)OCO2)c1nn(CCN2CCC(N3CCCC3)CC2)cc1-c1ccc(Cl)c(Cl)c1 [TCMDC-141908] | -16.74 |
| CCN(CC)CCN(Cc1ccc(-c2ccc(C(F)(F)F)cc2)cc1)C(=O)Cn1c(CCC2CCCCC2)nc(=O)c2ccccc21 [TCMDC-141056] | 47.99 |
| CCOc1ccc2nc(C)cc(NN=Cc3ccccc3[N+](=O)[O-])c2c1 [TCMDC-142048] | 91.47 |
| O=C(Nc1ccccc1)Nc1ccc(-c2cccc(-c3nc4ccc(C(F)(F)F)cc4[nH]3)c2)cc1 [TCMDC-133153] | -37.9 |
| CN1CCN(Cc2ccc(OCc3cccc(COc4ccc(CN5CCN(C)CC5)cc4I)c3)c(I)c2)CC1 [TCMDC-137239] | 60.02 |
| O=[N+]([O-])c1cccc(CNCC2CCC(CNCc3cccc([N+](=O)[O-])c3)CC2)c1 (stereo not shown) [TCMDC-141176] | 8.201 |
| c1cncc(CNc2ncc(-c3ccsc3)c(-c3nccs3)n2)c1 [TCMDC-125368] | 23.89 |
| CCOCCCNc1nc2cc(OC)c(OC)cc2c2nc(-c3ccccc3)nn12 [TCMDC-124406] | -8.61 |
| Cc1ccc(Nc2nc(N/N=C/c3cc4c(cc3Br)OCO4)nc(Nc3ccc([N+](=O)[O-])cc3)n2)cc1C [TCMDC-124185] | 19.94 |
| COc1ccccc1C1CCN(CCN2CCC(NC(=O)c3ccc(-c4ccc(C#N)cc4)cc3)CC2)CC1 [TCMDC-138880] | -25.62 |
| COc1cc(NC(=O)N2CCOC(CCN3CCC(c4ccccc4)CC3)(c3ccc(Cl)c(Cl)c3)C2)cc(OC)c1 (stereo not shown) [TCMDC-135343] | -16.83 |
| CN(C)c1ccc(-c2csc(C(=O)NCC3CCN(Cc4ccc(C(C)(C)C)cc4)C3)c2)cc1 (stereo not shown) [TCMDC-134449] | 80.7 |
| Cc1cccc2[nH]c(-c3cccc(-c4ccc(NC(=O)c5ccncc5)cc4)c3)nc12 [TCMDC-136966] | 61.29 |
| COCCNCc1cccc(-c2ccc3c(Nc4ccc(F)cc4Cl)ccnc3c2)c1 [TCMDC-138415] | 42.47 |
| Fc1ccc2nc(-c3cccc(-c4cccc(CN5CCN(c6cnccn6)CC5)c4)c3)[nH]c2c1 [TCMDC-132676] | -22.96 |
| CN1CCN(CCCNCc2ccccc2-c2cccc(CNCc3ccc4c(c3)OCO4)c2)CC1 [TCMDC-140476] | 103.3 |
| Cc1cnc(-c2cccc(C(=O)NC3CCC(CCN4CCc5ccc(C#N)cc5CC4)CC3)c2)[nH]1 (stereo not shown) [TCMDC-139842] | -56.62 |
| O=C(NCCc1ccc(Cl)c(Cl)c1)[C@@H]1CCCN1C(=O)c1ccc(O)c(-c2ccc(Cl)c(Cl)c2)c1 [TCMDC-140871] | 35.67 |
